# Test results: PubChem BioAssay (NCATS)
# Where “and” joins values, the source holds several entries; their conditions need not be identical. Equal entries are not always repeated. Values without a mark were called inactive. Records with an inconclusive call do not appear. Calls of active or inactive are those of the source. Unless noted, the call rests on the fitted dose curve; in most records, active means well fitted curve in the direction sought with a large enough effect; inconclusive means small, poorly fitted or top-dose-only effect, or another doubt; inactive means no such curve, though single readings can be large; an effect the other way counts as inactive or inconclusive.
# Key:
# [1] = Cell Viability - BJ (AID 421; calls by dose curve;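 further: potency means the concentration at half of the fitted maximal effect; cells exposed to compound for 40 hours at 37 °C before readout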); conditions: BJ fibroblast viability, qHTS
# Summary of the method: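 Quantitative HTS: ATP depletion in BJ cells after 40 hr compound exposure in complete culture medium, detected with CellTiter-Glo; AC50 from standard Hill fits.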
# [2] = Cell Viability - Jurkat (AID 426;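 active means dose-dependent loss of cell ATP signal giving a full or clear fitted curve, ranked by lower potency value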;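 further: potency means the concentration at half of the fitted maximal effect; cells exposed to compound for 40 hours at 37 °C before ATP read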); conditions: qHTS
# Summary of the method: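 Seed 5000 Jurkat E6-1 cells/well; add compound; incubate 40 hr at 37 °C; add CellTiter-Glo; wait 20 min at room temperature; read luminescence. Fit concentration-response with Hill equation for AC50.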
# [3] = Cell Viability - MRC5 (AID 434; calls by dose curve;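 further: potency means the concentration at half of the fitted maximal effect; cells exposed to compound for 40 hours at 37 °C; potency reflects cytotoxicity seen as loss of intracellular ATP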); conditions: MRC5 lung fibroblast viability, qHTS
# Summary of the method: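 qHTS cytotoxicity in human lung fibroblast MRC5 cells; 40 hr treatment, 37 °C; cellular ATP by luciferase luminescence; DMSO = 0%, 100 uM tamoxifen = 100% inhibition; Hill-fit AC50.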
# [4] = molecular target: Mitogen-activated protein kinase 10 (Mus musculus) (UniProt Q61831); test: JNK3 AlphaScreen Assay (AID 530; active means well fitted curve in either direction with a large enough effect, not every such curve was filed as active;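 further: kinase came from lysate of stimulated human HepG2 cells; signal reports phosphorylation of biotinylated GST-cJun 1-79 at Ser73 with 10 µM ATP; on the % scale 0 is the no-effect control and ±100 the full control effect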)
# Summary of the method: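 Room-temperature AlphaScreen kinase assay; pre-activated HepG2 lysate as JNK3 source, biotin-GST-cJun(1-79) substrate, 10 uM ATP, compound 15 min preincubation.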
# [5] = Cell Viability - N2a (AID 540); conditions: N2a mouse neuroblastoma cell viability; activity change, negative = cytotoxicity: at 92.2 µM (top of the series);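 further: cells exposed to compound for 40 h at 37 °C; nearly all actives have a fitted effect of over 45% in size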; further: potency means the concentration at half of the fitted maximal effect;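 on activity change, negative = cytotoxicity: plate controls were DMSO alone for no effect and tamoxifen control for full effect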
# Summary of the method: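 First, 1500 N2a cells per well incubate 5 hr at 37 °C; next, compounds are added and incubated 40 hr at 37 °C; finally CellTiter-Glo is added and luminescence read after 20 min, with AC50 derived by Hill modeling.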
# [6] = Cell Viability - Renal Proximal Tubule (AID 545); conditions: renal proximal tubule cells viability; activity change, negative = cytotoxicity: at 91.7 µM (top of the series) unless noted;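 further: cells exposed to compound for 40 hours; nearly all actives have a fitted effect of over 40% in size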; further: potency means the concentration at half of the fitted maximal effect;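 on activity change, negative = cytotoxicity: 0% = DMSO only and -100% = 100 µM tamoxifen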
# Summary of the method: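 Primary rat renal proximal tubule cells (1000/well) were treated with compounds for 40 hr at 37 °C in complete medium. Intracellular ATP was measured by CellTiter-Glo luminescence, and AC50 values came from Hill-equation fits of concentration-response data.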
# [7] = Cell Viability - Mesenchymal (AID 546); conditions: mesenchymal cells viability, qHTS; activity change, negative = cytotoxicity: at 91.7 µM (top of the series);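 further: cells exposed to compound for 40 hours before reading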; further: potency means the concentration at half of the fitted maximal effect;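 on activity change, negative = cytotoxicity: 0% = DMSO only and -100% = 100 µM tamoxifen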
# Summary of the method: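 AC50 values reflect the drop in intracellular ATP in a human kidney mesenchymal line derived from normal glomeruli. Treatment lasts 40 hr at 37 °C in complete medium, and the signal comes from CellTiter-Glo luminescence.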
# [8] = Cellular Toxicity (caspase-3) HepG2 (AID 654);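 further: cells exposed to compound for 16 hours before reading; 0% = DMSO alone and 100% = caspase signal from 100 µM tamoxifen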
# Summary of the method: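 qHTS, HepG2, 1500 cells/well, complete medium; cpd 16 h 37 °C; Caspase-Glo 3/7, 20 min RT; lum. Norm: DMSO vs 100 uM tamoxifen; AC50 Hill fit.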
# [9] = Cellular Toxicity (caspase-3) Renal Proximal Tubule (AID 667); conditions: renal proximal tubule cells; at 91.7 µM (top of the series) unless noted;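 further: cells exposed to compound for 16 hours at 37 °C before detection; 0% = DMSO basal and 100% = 10 µM staurosporine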
# Summary of the method: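 Primary rat proximal tubule cells, 1000/well, 5 h plating at 37 °C, then compound 16 h at 37 °C. Caspase-Glo 3/7 reagent, 1 h RT, luminescence. Normalized to DMSO (basal) and 10 uM staurosporine (100%); Hill-fit AC50.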
# [10] = MultiTox-Fluor Cytotoxicity Assay - LYMP1-002 - Live Cells (AID 955);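 further: cells exposed to compound for 16 hours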; further: potency means the concentration at half of the fitted maximal effect
# Summary of the method: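 Cytotoxicity in the human lymphoblastoid line LYMP1-002 is measured as loss of live-cell protease activity after 16 h treatment in complete culture medium. AC50 is derived from Hill-equation fits of qHTS concentration-response data.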
# [11] = MultiTox-Fluor Cytotoxicity Assay - LYMP1-003 - Live Cells (AID 962);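 further: cells exposed to compound for 16 hours at 37 °C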; further: potency means the concentration at half of the fitted maximal effect
# Summary of the method: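 Cells plated at 2500 per well and incubated 5 hr; compounds added and incubated 16 hr at 37 C; MultiTox-Fluor reagent added for 60 min at room temperature; fluorescence of liberated AFC measured at 405/510 nm.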
# [12] = qHTS assay for environmental chemicals that activate the Aryl hydrocarbon Receptor (AhR) signaling pathway (AID 651777); conditions: 1A2-DRE human hepatoma cells, luciferase, 24 h; activation: hits give high values; further: nearly all actives have a fitted effect of over 15% in size; further: potency means the concentration at half of the fitted maximal effect; on activation: % of control where 0% means no effect
# Summary of the method: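 Concentration–response screening used 1,200 1A2-DRE cells per well, 24 hr compound exposure (37 C, 5% CO2), and One-Glo luminescence as the AhR-driven CYP1A2 reporter signal.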
# [13] = qHTS assay for small molecule agonists of the antioxidant response element (ARE) signaling pathway measured by Nrf2-dependant transcriptional activity - cell viability counter screen (AID 720653; active means well fitted curve in the direction sought with a large enough effect in the repeat runs; an effect the other way counts as inactive or inconclusive; further: potency means the concentration at half of the fitted maximal effect); conditions: ARE-bla HepG2 viability, CellTiter-Glo ATP luminescence, 16 h; max response: hits give low values
# Summary of the method: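 Cytotoxicity counter screen: intracellular ATP quantified by CellTiter-Glo luminescence in the same ARE-bla HepG2 plates, after 16 h compound exposure and a 2 h beta-lactamase substrate step.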
# [14] = molecular target: Glucocorticoid receptor (Homo sapiens) (UniProt P04150); test: GR-GFP Redistribution (AID 450;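 active means compounds whose dose series gives a full or clear partial fitted curve of increased nuclear translocation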; further: potency means the concentration at half of the fitted maximal effect); conditions: U2OS GR-GFP nuclear translocation, laser cytometry, 2 h
# Glucocorticoid receptor (Homo sapiens), sequence (P04150 whole entry, looked up, the tested form may be a part): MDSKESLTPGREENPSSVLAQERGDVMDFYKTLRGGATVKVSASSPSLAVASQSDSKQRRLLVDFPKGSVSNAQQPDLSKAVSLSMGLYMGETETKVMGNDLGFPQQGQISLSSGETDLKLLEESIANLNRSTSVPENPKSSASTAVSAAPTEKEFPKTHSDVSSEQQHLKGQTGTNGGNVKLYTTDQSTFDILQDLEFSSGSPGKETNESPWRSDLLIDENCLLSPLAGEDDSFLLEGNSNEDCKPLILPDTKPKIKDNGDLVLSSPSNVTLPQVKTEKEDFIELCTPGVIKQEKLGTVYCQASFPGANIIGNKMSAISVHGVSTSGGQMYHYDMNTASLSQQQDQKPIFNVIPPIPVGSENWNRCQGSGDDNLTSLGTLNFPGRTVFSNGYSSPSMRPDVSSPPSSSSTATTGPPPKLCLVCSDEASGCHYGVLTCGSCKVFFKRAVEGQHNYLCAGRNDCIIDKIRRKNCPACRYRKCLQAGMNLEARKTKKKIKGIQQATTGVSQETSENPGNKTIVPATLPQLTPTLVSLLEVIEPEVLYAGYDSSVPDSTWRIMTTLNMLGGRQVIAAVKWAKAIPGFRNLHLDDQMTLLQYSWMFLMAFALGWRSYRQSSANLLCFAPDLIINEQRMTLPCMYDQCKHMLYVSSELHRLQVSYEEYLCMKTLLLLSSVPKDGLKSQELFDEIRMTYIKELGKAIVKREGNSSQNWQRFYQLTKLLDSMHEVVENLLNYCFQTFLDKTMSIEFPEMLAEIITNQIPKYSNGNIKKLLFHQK
# [15] = molecular target: Glucocorticoid receptor (Homo sapiens) (UniProt P04150); test: GR-EFC Redistribution (AID 451; calls by dose curve; further: potency means the concentration at half of the fitted maximal effect); conditions: CHO-K1 GR-EFC translocation, beta-gal luminescence, 2 h
# Summary of the method: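 Translocation of GR-ED fusion to nuclear EA restores b-gal, read by luminescence after 1 h room-temperature detection. Engineered CHO-K1 biosensor cells, 1,000/well, exposed 2 h at 37 C to titrations up to 46 uM final.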
# [16] = molecular target: Cytochrome P450 2C9 (Homo sapiens) (UniProt P11712); test: qHTS Assay for Inhibitors and Substrates of Cytochrome P450 2C9 (AID 883); further: nearly all actives have a fitted effect of over 60% in size; further: potency means the concentration at half of the fitted maximal effect; on activity change, negative = inhibition: on the % scale 0 is the no-effect control and ±100 the full control effect
# Cytochrome P450 2C9 (Homo sapiens), sequence (P11712 whole entry, looked up): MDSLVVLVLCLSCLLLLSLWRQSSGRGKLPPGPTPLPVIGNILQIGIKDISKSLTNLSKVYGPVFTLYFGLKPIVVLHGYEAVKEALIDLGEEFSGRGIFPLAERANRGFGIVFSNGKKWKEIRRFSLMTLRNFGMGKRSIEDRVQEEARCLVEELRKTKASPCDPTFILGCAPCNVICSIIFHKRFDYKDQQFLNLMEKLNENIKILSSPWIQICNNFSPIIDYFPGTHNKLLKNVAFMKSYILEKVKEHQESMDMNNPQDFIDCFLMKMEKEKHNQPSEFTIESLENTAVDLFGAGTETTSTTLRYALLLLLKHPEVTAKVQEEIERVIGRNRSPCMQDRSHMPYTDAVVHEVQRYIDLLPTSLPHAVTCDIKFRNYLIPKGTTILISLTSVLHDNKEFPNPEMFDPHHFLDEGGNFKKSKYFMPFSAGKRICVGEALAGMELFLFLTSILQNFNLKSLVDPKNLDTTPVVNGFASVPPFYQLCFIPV
# Summary of the method: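 Luminescent read-out of deoxyluciferin hydroxylation, normalized to 57uM sulphaphenazole (AC100). Reaction: 10nM enzyme, 100uM Luciferin-H (equal to KM), 25mM KPO4, 10 min compound preincubation, then 60 min with NADPH regeneration, both at 37C.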
# [17] = molecular target: Cytochrome P450 2D6 (Homo sapiens) (UniProt P10635); test: qHTS Assay for Inhibitors and Substrates of Cytochrome P450 2D6 (AID 891); further: nearly all actives have a fitted effect of over 60% in size; further: potency means the concentration at half of the fitted maximal effect
# Cytochrome P450 2D6 (Homo sapiens), sequence (P10635 whole entry, looked up): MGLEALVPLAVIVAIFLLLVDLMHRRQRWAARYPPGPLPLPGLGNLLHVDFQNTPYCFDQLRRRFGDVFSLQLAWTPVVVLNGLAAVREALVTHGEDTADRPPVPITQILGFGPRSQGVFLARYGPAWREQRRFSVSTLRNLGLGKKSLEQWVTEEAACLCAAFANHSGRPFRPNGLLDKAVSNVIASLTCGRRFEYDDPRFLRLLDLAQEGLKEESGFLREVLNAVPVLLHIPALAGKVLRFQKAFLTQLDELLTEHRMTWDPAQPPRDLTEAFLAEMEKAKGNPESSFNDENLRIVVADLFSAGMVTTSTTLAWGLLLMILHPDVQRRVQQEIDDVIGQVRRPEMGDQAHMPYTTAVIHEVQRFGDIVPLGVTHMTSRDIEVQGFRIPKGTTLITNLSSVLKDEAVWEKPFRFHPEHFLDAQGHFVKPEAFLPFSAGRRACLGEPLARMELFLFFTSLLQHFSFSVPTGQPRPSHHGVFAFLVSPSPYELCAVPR
# Summary of the method: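 Human CYP2D6 (5 nM) with 30 uM Luciferin-ME EGE (at Km) in 100 mM KPO4, compound preincubated 10 min, then NADPH regeneration system for 60 min at room temperature. Luciferin read by luminescence; normalized to 1.43 uM quinidine.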
# [18] = molecular target: 3',5'-cyclic-AMP phosphodiesterase 4B (Homo sapiens) (UniProt Q07343); test: qHTS Assay for Inhibitors of PDE-IV (AID 607; active means well fitted activation curve with a large enough effect in the main read-out, with a control signal flat, not every such curve was filed as active; further: % of control where 0% means no effect)
# 3',5'-cyclic-AMP phosphodiesterase 4B (Homo sapiens), sequence (Q07343 whole entry, looked up): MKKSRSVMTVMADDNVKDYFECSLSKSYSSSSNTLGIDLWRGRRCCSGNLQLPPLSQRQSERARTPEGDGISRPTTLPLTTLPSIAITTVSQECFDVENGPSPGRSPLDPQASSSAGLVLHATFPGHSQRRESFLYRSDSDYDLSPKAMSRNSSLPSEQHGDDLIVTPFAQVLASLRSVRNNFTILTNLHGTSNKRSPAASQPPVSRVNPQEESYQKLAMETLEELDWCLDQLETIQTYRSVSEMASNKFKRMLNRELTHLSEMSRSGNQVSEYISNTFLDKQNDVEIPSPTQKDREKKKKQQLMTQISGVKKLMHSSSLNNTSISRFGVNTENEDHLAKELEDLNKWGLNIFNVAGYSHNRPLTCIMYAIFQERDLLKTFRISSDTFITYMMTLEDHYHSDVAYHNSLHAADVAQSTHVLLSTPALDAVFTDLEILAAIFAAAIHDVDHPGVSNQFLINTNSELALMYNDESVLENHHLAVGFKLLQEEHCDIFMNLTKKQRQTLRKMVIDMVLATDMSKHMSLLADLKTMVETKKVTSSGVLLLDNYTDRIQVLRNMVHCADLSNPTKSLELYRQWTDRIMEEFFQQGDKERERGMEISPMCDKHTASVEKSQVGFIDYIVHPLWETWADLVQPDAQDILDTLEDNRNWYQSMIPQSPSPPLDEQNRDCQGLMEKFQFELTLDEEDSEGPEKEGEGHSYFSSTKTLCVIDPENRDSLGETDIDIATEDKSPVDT
# Summary of the method: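 Live HEK293 cells with a modified cyclic nucleotide-gated (CNG) channel report intracellular cAMP via membrane-potential dye fluorescence (ex 535/em 590 nm). Endogenous PDE-IV was targeted. Compounds were tested at up to 22.9 uM final; RO 20-1724 100 uM served as control.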
# [19] = NFAT Signaling Pathway (AID 444; active means well fitted curve in either direction with a large enough effect, not every such curve was filed as active;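 further: carbachol stimulus at about its EC50 of 1 µM final; on the % scale 0 is the no-effect control and ±100 the full control effect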); conditions: Jurkat NFAT-bla M1, carbachol, beta-lactamase ratio, 5 h; at 17.2 µM (top of the series) unless noted
# Summary of the method: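 Read-out: CCF4 FRET ratio (460 nm/530 nm) after 1 h RT dye loading, used for %activity and AC50 from titration series. Cells: Jurkat NFAT-β-lactamase/M1 line, treated with compound plus 1 uM carbachol for 5 h, 37 °C.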
# [20] = Stat Signaling Pathway (AID 446; active means well fitted curve in either direction with a large enough effect, not every such curve was filed as active;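 further: ME-180 cervical cancer cells given 40 pM IL-6 alongside compound; SIE-controlled beta-lactamase reporter measured as 460/530 nm FRET emission ratio; on the % scale 0 is the no-effect control and ±100 the full control effect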)
# Summary of the method: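 IL-6/STAT signaling read in ME-180 cells via an SIE beta-lactamase reporter. Stimulus was 40 pM IL-6 (its AC50) for 5 hrs, so both activation and inhibition register.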
smiles,measurement,setting,value
C[C@@H]1CC[C@@]2(OC1)O[C@H]1[C@@H](O)[C@H]3[C@@H]4CC[C@H]5C[C@@H](O[C@@H]6O[C@H](CO)[C@H](O[C@@H]7O[C@H](CO)[C@@H](O)[C@H](O[C@@H]8OC[C@@H](O)[C@H](O)[C@H]8O)[C@H]7O[C@@H]7O[C@H](CO)[C@@H](O)[C@H](O[C@@H]8O[C@H](CO)[C@@H](O)[C@H](O)[C@H]8O)[C@H]7O)[C@H](O)[C@H]6O)[C@H](O)C[C@]5(C)[C@H]4CC[C@]3(C)[C@H]1[C@@H]2C,Potency,[1],19.9 µM (active)
same,Potency,[2],0.573 µM (active)
same,Potency,[3],24.4 µM (active)
same,outcome,[4],inactive
same,Potency,[5],31.6 µM (active)
same,Potency,[6],7.94 µM (active)
same,Potency,[7],31.6 µM (active)
same,outcome,[8],inactive
same,caspase-3 activation,[9],-2.38%
same,Potency,[10],3.98 µM (active)
same,Potency,[11],10 µM (active)
same,activation,[12],-9.71%
same,Potency,[13],17.8 µM (active)
CCN1C[C@@]2(C)CC[C@H](O)[C@@]34[C@@H]5C[C@H]6[C@H](O)[C@@H]5[C@](O)(C[C@@H]6OC)[C@H](C[C@@H]23)[C@H]14,Potency,[14],> 46 µM
same,Potency,[15],> 46 µM
same,outcome,[4],inactive
same,Potency,[16],inactive
same,Potency,[17],inactive
O=C(O)[C@H]1C[C@@H]1[C@H](NP(=O)(c1ccccc1)c1ccccc1)c1ccccc1,outcome,[4],inactive
same,outcome,[18],inactive
O=C(O)[C@@H]1C[C@H]1[C@@H](NP(=O)(c1ccccc1)c1ccccc1)c1ccccc1,outcome,[4],inactive
same,outcome,[18],inactive
C[C@@]12CC[C@H](O)C[C@@H]1CC[C@H]1[C@H]2C[C@@H](O)[C@]2(C)[C@@H](C3=CC(=O)OC3)CC[C@@]12O,Potency,[14],> 46 µM
same,Potency,[15],> 46 µM
same,outcome,[4],inactive
same,Potency,[16],inactive
same,Potency,[17],inactive
O=[N+]([O-])c1ccccc1Cl,Potency,[1],> 92 µM
same,Potency,[2],> 92 µM
same,Potency,[3],> 92 µM
same,activation,[12],-0.478% and -0.511%
same,max response,[13],10.4% and -3.52%
C=C(CC1(C(C)NP(=O)(c2ccccc2)c2ccccc2)CC1)c1ccccc1 (stereo unspecified),outcome,[4],inactive
same,Potency,[16],7.94 µM (active)
c1cc2cc(c1)C[n+]1ccc(c3ccccc31)NCc1ccc(cc1)CNc1cc[n+](c3ccccc13)C2,Potency,[14],> 46 µM
same,outcome,[18],inactive
same,Potency,[16],2.51 µM (active)
CCCCCCCCn1sccc1=O,Potency,[1],> 92 µM
same,Potency,[2],7.52 µM (active)
same,Potency,[3],10.7 µM (active)
same,outcome,[4],inactive
same,"activity change, negative = cytotoxicity",[5],-113% (active)
same,Potency,[6],12.6 µM (active)
same,Potency,[7],12.6 µM (active)
same,outcome,[8],inactive
same,caspase-3 activation,[9],-21.1%
same,Potency,[10],7.94 µM (active)
same,Potency,[11],15.8 µM (active)
same,activation,[12],1.42% and -3.52%
same,Potency,[13],50.1 µM (active)
N#CSCSC#N,Potency,[1],14.4 µM (active)
same,Potency,[2],3.31 µM (active)
same,Potency,[3],41.4 µM (active)
same,outcome,[4],inactive
same,Potency,[5],25.1 µM (active)
same,Potency,[6],5.01 µM (active)
same,Potency,[7],12.6 µM (active)
same,outcome,[8],inactive
same,caspase-3 activation,[9],-11.6%
same,Potency,[10],15.8 µM (active)
same,Potency,[11],39.8 µM (active)
same,activation,[12],3.48% and -14.5%
same,Potency,[13],44.7 µM (active) and 39.8 µM (active)
COP(=O)(OC)O/C(=C\Cl)c1cc(Cl)c(Cl)cc1Cl,Potency,[1],> 92 µM
same,Potency,[2],32.2 µM (active)
same,Potency,[3],> 92 µM
same,outcome,[4],inactive
same,Potency,[6],inactive
same,Potency,[7],inactive
same,outcome,[8],inactive
same,caspase-3 activation,[9],"2.58% [at 91.7 µM, primary cells freshly taken from rat, solvent-only wells 0%, staurosporine 100%]"
same,Potency,[10],inactive
same,Potency,[11],inactive
same,activation,[12],0.406%
same,max response,[13],-14.8%
CC[C@@H]1CN2CC[C@@H]1C[C@H]2[C@@H](O)c1ccnc2ccc(OC)cc12,Potency,[14],> 46 µM
same,Potency,[15],> 46 µM
same,outcome,[4],inactive
same,Potency,[16],inactive
same,Potency,[17],0.0016 µM (active)
CN(C)c1ccc(N=O)cc1,Potency,[1],> 92 µM
same,Potency,[2],2.5 µM (active)
same,Potency,[3],42.1 µM (active)
same,outcome,[4],inactive
same,Potency,[5],31.6 µM (active)
same,Potency,[6],15.8 µM (active)
same,Potency,[7],31.6 µM (active)
same,outcome,[8],inactive
same,caspase-3 activation,[9],-9.93%
same,Potency,[10],5.01 µM (active)
same,Potency,[11],6.31 µM (active)
same,Potency,[12],70.8 µM (active)
CC(=O)OC1(Cc2ccccc2)CN2CCC1c1ccccc12 (stereo unspecified),"activity change, negative = inhibition",[19],-23.5%
same,outcome,[20],inactive
same,Potency,[14],> 46 µM
CCCCSP1(=S)NCCCO1 (stereo unspecified),"activity change, negative = inhibition",[19],1.86%
same,outcome,[20],inactive
same,Potency,[14],> 20.6 µM
CC(C)(C)c1ccc(O)c(C[N+](C)(C)C)c1,"activity change, negative = inhibition",[19],-16.5% [at 7.69 µM]
same,outcome,[20],inactive
same,Potency,[14],> 46 µM
same,Potency,[15],> 9.22 µM
same,"activity change, negative = inhibition",[4],-0.903% [at 11.4 µM]
same,outcome,[18],inactive
N[C@]1(C(=O)O)CC[C@@H](C(=O)O)C1,"activity change, negative = inhibition",[19],7.68% [at 38 µM]
same,outcome,[20],inactive
same,Potency,[14],> 46 µM
same,Potency,[15],> 46 µM
same,outcome,[18],inactive
same,Potency,[16],inactive
same,Potency,[17],inactive
